HGIII-sPLA2 inh = Blocks human group III sPLA2 activity | AID 743126 | Q9NZ20 | hit rate 0.56% among 370,000 | QFRET BODIPY PC-A2 liposome hydrolysis, fluorescence | inhibition, % at 12.2 µM;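 active = inhibition above mean plus 3 SD of compounds lying within the high and low control bounds, cut at about 19% in these data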;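 also: 0% = median of test compound wells and 100% = no enzyme DMSO wells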
ADAM10 inh = inhibits human ADAM10 | recombinant ADAM10, EDANS/DABCYL FRET peptide cleavage, 3 h | inhibition, % at 7 µM | AID 720582 | hit rate 0.62% among 370,000 | O14672;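 active = inhibition above a per-campaign cutoff equal to the mean of compounds falling between control-based bounds plus 3 SD, cut at about 20% in these data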;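 also: 0% = DMSO wells while the 100% control is not disclosed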
ADAM17 inh = inhibitors of human ADAM17 | P78536 | recombinant ADAM17, EDANS/DABCYL FRET peptide cleavage | inhibition, % at 6.95 µM | hit rate 0.83% among 370,000;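 active = inhibition above the mean of compounds lying between control limits plus 3 SD, set per campaign, cut at about 8.5% in these data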;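 also: 0% = DMSO-only wells as the low control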
NRP1-CendR mod = NRP-1/CendR interaction modulation; hit rate 0.85% among 360,000; FAM-RPARPAR peptide binding to NRP-1, fluorescence polarization; inhibition, % at 25 µM;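 active = inhibition or corrected inhibition above about 18%, plus a signal ratio from 0.5 to 1.5, limit read from the data, passing the limit was not always enough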
proKLK7 act = proKLK7 (human) activation, primary screen; activation, % at 7 µM; hit rate 0.9% among 370,000; P49862; purified proKLK7, EDANS-DABCYL substrate fluorescence; 100% is mature enzyme control, 0% vehicle;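 active = activation above the mean of all tested compounds plus 3 SD, computed per campaign excluding outliers beyond control limits, cut at about 13% in these data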
Target sequence (P49862 whole entry, looked up): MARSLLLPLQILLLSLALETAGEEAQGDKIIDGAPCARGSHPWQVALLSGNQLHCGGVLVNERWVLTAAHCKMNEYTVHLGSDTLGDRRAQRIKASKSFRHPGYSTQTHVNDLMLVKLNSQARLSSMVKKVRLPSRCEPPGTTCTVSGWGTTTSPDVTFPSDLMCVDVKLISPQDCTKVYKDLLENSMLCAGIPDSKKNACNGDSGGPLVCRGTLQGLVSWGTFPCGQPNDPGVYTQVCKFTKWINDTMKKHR
The depositor's hits bear a star; i = inactive; . = not tested or not shown. Hits are enriched below; roughly 3.4% of the tested compounds scored in any of these assays.

SMILES | HGIII-sPLA2 inh | ADAM10 inh | ADAM17 inh | NRP1-CendR mod | proKLK7 act
COc1cccc(-c2cc(CNC(=O)[C@H]3O[C@@H](n4cnc(C(N)=O)n4)[C@H](O)[C@@H]3O)no2)c1 | -0.7 | -5.7 | 3.2 | . | 0.3
COCCNC(=O)C1CC(c2ccc(C(F)(F)F)cc2)=NO1 (stereo unspecified) | 0.7 | -5.6 | -6.9 | 27.9* | -0.6
Clc1ccc([C@H]2OC[C@@]3(CNCC4CC4)CS[C@H](c4ccc(Cl)cc4)N23)cc1 | 0.8 | 7.0 | 0.4 | . | 0.6
Cc1onc(-c2c(Cl)cccc2Cl)c1C(=O)c1c[nH]c(C(=O)NCCCN2CCOCC2)c1 | -7.0 | -1.4 | -2.5 | 23.1* | 0.3
CCNC(=O)NC(=O)CSc1ccccc1F | 7.7 | -3.5 | -4.2 | 34.9* | -0.3
CCOc1ccc(N(CC(=O)Nc2c(C)n(C)n(-c3ccccc3)c2=O)S(=O)(=O)c2ccc(C)c(C)c2)cc1 | 1.6 | -4.8 | -4.0 | . | 0.7
COc1cccc(-c2nnc(SCC(=O)Nc3cccc4ccccc34)n2Cc2ccco2)c1 | -12.2 | 7.4 | 6.1 | . | 0.0
COc1ccccc1/C=N/NC(=O)CN(C1=NS(=O)(=O)c2ccccc21)c1ccccc1 | -13.1 | 2.5 | 2.7 | 26.3* | -0.2
C[C@H]1[C@@H](OC(=O)Nc2ccc(Br)cc2)CC[C@@]23CCCN2C(=O)CCC[C@@H]13 | -4.6 | -0.6 | -2.1 | . | .
COc1ccc(N2CCN(C(=O)c3cn(C4CCCC4)c(=O)c4c3c3ccccc3n4C)CC2)cc1 | 0.6 | -19.6 | -5.4 | 39.3* | 0.6
CN(C1=C(NC(=O)c2ccccc2)C(=O)c2ccccc2C1=O)C1CCS(=O)(=O)C1 (stereo unspecified) | 4.3 | -8.2 | -2.5 | 44.9* | -0.8
CCCCCCCCN1C(=O)[C@@H](CC(=O)NCCCOC)C[C@@]2(C(=O)OC)C1=C[C@H](C1CCCC1)O[C@@H]2C | -10.0 | -50.4 | 2.8 | . | 0.1
Cc1ccccc1NC(=O)CN1CCN(c2nc(-c3ccccc3)cs2)CC1 | 0.2 | 6.4 | 3.5 | . | 0.7
CC[C@]12c3[nH]c4ccccc4c3CCN1C(=O)C(CC(=O)NCCN1CCOCC1)C[C@@H]2C(=O)N1CCN(C(=O)c2ccco2)CC1 (stereo partly specified) | -1.4 | -3.3 | -2.6 | -9.4 | 0.8
FC(F)(F)C1CC(c2cccs2)Nc2ncnn21 (stereo unspecified) | -0.2 | 3.2 | -0.9 | 29.9* | -0.1
Cc1ccc(O)c(-c2cc(C(=O)Nc3ccc(S(=O)(=O)Nc4nc(C)cc(C)n4)cc3)[nH]n2)c1 | -54.6 | 7.7 | 3.0 | 28.9* | 0.3
CCc1ccc(NC(=O)N(CCCN2CCOCC2)C(C)c2cc3cccc(OC)c3o2)cc1 (stereo unspecified) | -15.6 | -2.3 | -1.6 | 37.1* | 1.2
CSc1nnc(-c2ccco2)c(-c2ccco2)n1 | -2.3 | -3.7 | -5.2 | 29.1* | 0.0
CC1(C)CC(=O)C=C(Nc2ccccc2NC(=O)c2cc(Cl)ccc2F)C1 | 2.1 | 1.3 | 1.8 | . | 0.4
O=C(Nc1ccc(F)cc1F)c1ccccc1-c1ccccc1 | -0.5 | 4.8 | -0.3 | 30.8* | -0.3
CC(C)(C)c1nc(SCC(=O)NCc2ccco2)c2ccccc2n1 | -8.3 | 0.8 | 1.4 | 26.3* | -0.1
Cc1cc(NC(=O)CCCC(=O)NCc2ccccc2)no1 | -3.0 | -2.4 | 1.2 | 35.5* | 0.0
COc1ccc(C(=O)N2CCC(C(=O)NCc3ccccn3)CC2)cc1 | 4.4 | -2.5 | -5.3 | 34.8* | -0.5
CCCCCCCCCCCCCCCC[n+]1cccc2ccccc21 | -2.3 | 9.5 | -0.2 | 42.2* | -0.2
CC1=C[C@]2(CN(CC3CC3)C3=N[C@H](c4ccccc4)CC(=O)N32)n2c(=O)n(-c3ccccc3)c(=O)n2C1 | 2.6 | 0.0 | -2.1 | . | .
SMILES | HGIII-sPLA2 inh | ADAM10 inh | ADAM17 inh | NRP1-CendR mod | proKLK7 act
CN(CCNC(=O)c1cccc(N2CCCC2=O)c1)Cc1ccccc1 | -6.4 | -6.0 | -6.4 | 17.6* | 0.2
CCOc1ccc(NC(=O)c2cc3cc4ccc(OC)cc4nc3o2)cc1 | 1.1 | -8.3 | -0.8 | 11.7 | 0.0
Nc1c(Cl)cc(Cl)cc1C(=O)OCC(=O)N1CCCC1=O | . | . | . | -2.2 | .
CCC[C@H]1[C@@H](NC(=O)c2cccc(C)c2)CC[C@@]23CCCN2C(=O)CCC[C@@H]13 | 10.3 | -4.2 | 0.4 | . | .
CNC(=O)NC(=O)CSc1cccc(C(F)(F)F)c1 | -2.4 | 8.2 | -2.3 | 38.0* | -0.1
C[C@H](CO)N1C[C@H](C)[C@@H](CN(C)C(=O)C2CC2)OCc2cn(nn2)CCCC1=O | 6.8 | -10.1 | -4.0 | . | -0.2

Source: PubChem (several laboratories)
